Our source for the outcome and AC50 values is PubChem BioAssay (EPA / NIEHS).

The source made the active and inactive calls. How the source made its calls: active means hit-call score of the fitted dose curve at least 0.9, where 1 is the maximum; inactive means score below 0.9.

Read-out in this assay: Glutamate-cysteine ligase catalytic (GCLC), GCLC (gene 2729)
The assay can be described thus: LTEA_HepaRG_GCLC: Life Technologies and Expression Analysis (LTEA) Assay for Glutamate-cysteine ligase catalytic (GCLC) using HepaRG (AID 2283498). The note with it: mRNA level, 48 h; actives raise or lower the signal. On the procedure:
LTEA_HepaRG is a cell based, multiplexed-readout assay that uses HepaRG, a human liver cell line, with measurements taken at 48 hours after chemical dosing on a 96-well plate.LTEA_HepaRG_GCLC is one of 102 assay component(s) measured in the LTEA HepaRG cell culture assay. It is a marker of Oxidative Stress.Data from the assay component LTEA_HepaRG_GCLC was analyzed into 1 endpoint. This assay endpoint, LTEA_HepaRG_GCLC, was analyzed with bidirectional fitting relative to DMSO as the negative control and baseline of activity. Using a type of inducible reporter, measures of mRNA induction for gain or loss-of-signal activity can be used to understand regulation of transcription factor activity. To generalize the intended target to other relatable targets, this assay endpoint is annotated to the ligase intended target family, where the subfamily is C-N ligase.
A total of 1060 chemcials from the ToxCast library were tested in eight-point concentration-response experiments. Cell culture and cytotoxicity assays were conducted at Thermo Fisher Scientific's Custom Services facility (Madison, WI). A single lot of human HepaRG cells (Thermo Fisher Scientific, Frederick, MD) was used for the cell culture experiments. 96-well format collagen type I coated plates of human HepaRG cells were prepared using established methods. Briefly, cryopreserved HepaRG cells were thawed, plated at a density of approximately 100,000 cells/well in HepaRG Thaw, Plate, and General Purpose media (HPRG770, Thermo Fisher Scientific), and incubated for 48 hours. 0.5% DMSO was selected as vehicle control to balance the requisite need of DMSO in HepaRG cultures to maintain differentiation (for example, baseline metabolism, proportions of hepatocytes vs. cholangiocytes), while enabling further hepatic receptor pathway activation (for example, PXR and CAR) in response to chemical exposure. 48 hours after plating, the culture medium was replaced with HepaRG Serum-Free Incudtion Media. Cells were exposed to each test chemical in duplicate and maintained in CO2 incubators for another 48 hours. Chemical plates were thawed to room temperature and 200x concentrations of treatment groups were prepared. 8-point conentration-reponse curves were made with the highest exposure at 100 uM, followed by half-log dilutions, all in 0.5% DMSO. Each test plate contained variouse controls, induction positive controls (1mM phenobarbital), cytotoxicity positive controls ([…] aflatoxin B1), vehicle controls (0.5% DMSO), and total lysis controls (0.5% DMSO). Cell morphology images were taken using an Essen IncuCyte FLR automated microscope, with six 96-well plates imaged in about 24 minutes. Images were captured and exported and JPEG files. Spent culture media was transfered to black-well plates for the LDH assay, and remaining media was sorted at -80 C for later use. Cells were treated with RLT buffer and frozen until shipped for gene expression analysis. Total RNA was isolated from the cell suspension in 75 uL of Buffer RLT (Qiagen, Germantown, MD 20874) by Quintiles/Expression Analysis (Durham, NC) using a custom isolation procedure. Total RNA from each plate well was transferred to a preamplification plate. Fluidigm's 96.96 Dynamic ArrayTM (Fluidigm, Amsterdam, the Netherlands) technology was used for gene expression analyses by quantitative reverse transcription polymerase chain reaction (qRT-PCR, performed by Quintiles/Expression Analysis, Durham, NC)89. Standard TaqManTM Assays (Applied Biosystems/ThermoFisher Scientific, Foster City, CA) were used to assess the expression of 93 genes selected based on their selectivity and sensitivity to important hepatic receptors known to be modulated by environmental chemicals; importance in human hepatocyte functionality; and hepatotoxicity. […]
For the compound `CCC(C)(C)c1ccc(O)c(C(C)(C)CC)c1`, the outcome was inactive.

For `C[C@]12CCC(=O)C[C@@H]1CC[C@@H]1[C@@H]2CC[C@]2(C)[C@@H](O)CC[C@@H]12`, the outcome was inactive.

As for `CCCCCCCCc1ccc(O)cc1`, the compound was called inactive.

For `CN(C)N=O`, the compound was classed as inactive.

Consider `C=C(C)C(=O)[O][Sn]([CH2]CCC)([CH2]CCC)[CH2]CCC`, for which the AC50 (usually the concentration at which the activity in the assay is half-maximal) was 4.01 µM (active).

`C=CC(=O)OCCCCCC(C)C`: the call was inactive.

Regarding `C[C@@H]1C[C@@H]([C@H](O)CC2CC(=O)NC(=O)C2)C(=O)[C@@H](C)C1`, the AC50 is 33.3 µM (active).

On to `CC(C)(OO)c1ccccc1`, for which the compound was called inactive.

Take `ClC1(Cl)C2(Cl)C3(Cl)C4(Cl)C(Cl)(Cl)C5(Cl)C3(Cl)C1(Cl)C5(Cl)C24Cl` (stereo not given): the compound was called inactive.

Regarding `Cc1ccccc1N`, the compound was classed as inactive.

For the compound `O=C(O)C(F)(F)C(F)(F)C(F)(F)C(F)(F)C(F)(F)C(F)(F)F`, the result was inactive.

For the compound `O=C(Nc1ccc2[nH]ccc2c1)c1cc2cc(F)ccc2n1Cc1cccc(F)c1`, the concentration at half-maximal activity (AC50) is 23.6 µM (active).

With `O=c1[nH]c(=O)[nH]c(=O)[nH]1`, the result was inactive.

With `O=C1C2(Cl)C3(Cl)C4(Cl)C(Cl)(Cl)C5(Cl)C3(Cl)C1(Cl)C5(Cl)C24Cl` (stereo not given), the AC50 was 93.3 µM (active).

As to `Oc1cccc2cccnc12`, the outcome was inactive.

`CC(C)(C)CC(C)(C)c1ccc(O)cc1`: the compound was classed as inactive.

Consider `CC12CC1(C)C(=O)N(c1cc(Cl)cc(Cl)c1)C2=O` (stereo not given), for which the outcome was inactive.

Turning to `O=C(O)C(Cl)(Cl)Cl`, the compound was called inactive.

For the compound `CC(=O)[O][Hg][c]1ccccc1`, the AC50 is 23.1 µM (active).

Consider `CCOP(=S)(OCC)Oc1nc(Cl)c(Cl)cc1Cl`, for which the result was inactive.

Consider `CCN1CCC2(CC1)COc1cc3c(cc12)N(C(=O)c1ccc(-c2ccc(-c4nnc(C)o4)cc2C)cc1)CC3`, for which the half-maximal activity concentration (AC50) is 25.4 µM (active).

Consider `COc1cc(-c2ccc(N)c(OC)c2)ccc1N`, for which the compound was classed as inactive.

On to `O=C(O)C(F)(F)C(F)(F)C(F)(F)C(F)(F)C(F)(F)C(F)(F)C(F)(F)C(F)(F)C(F)(F)C(F)(F)F`, for which the call was inactive.

For the compound `CC(C)(c1ccccc1)c1ccc(O)c(C(C)(C)c2ccccc2)c1`, the compound was called inactive.

For `CCOP(=S)(OCC)SCSP(=S)(OCC)OCC`, the AC50 is 0.0663 µM (active).

On to `ClCC(Cl)CCl`, for which the result was inactive.

As to `CCC(=O)C(CC(C)N(C)C)(c1ccccc1)c1ccccc1` (stereo not given), the compound was called inactive.

As for `NC(=O)O`, the compound was called inactive.

`CC(C)(C)c1cc(O)ccc1O`: the call was inactive.

For `Cn1sc(Cl)cc1=O`, the outcome was inactive.
